Laboratory results: the supplement of paper PMC10681739

Molecular target: RUNX1 (UniProt Q01196)
Test: RUNX1 binding intensity (PBM fluorescence) in presence of ETS1, normalised to RUNX1-only experiment (arbitrary fluorescence units); higher = stronger binding
Details: RUNX1 concentration 2 nM; ETS1 concentration 25 nM
Method: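 Cooperative gcPBM on 36-bp genomic probes with neighbouring ETS1 and RUNX1 sites. Recombinant human RUNX1 (2 nM) was incubated alone or with ETS1 (25 nM) and detected with anti-RUNX1 antibody plus Alexa488 secondary. Values are medians over 4 replicate spots; the RUNX1+ETS1 data were normalised to the RUNX1-only data. The probes sit in constant array flanks that are not printed.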
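Also: Full-length recombinant human ETS1 or RUNX1 bound to double-stranded 36-bp genomic probes on microarrays, detected by protein-specific primary antibody and Alexa488 secondary, spot fluorescence as median of four replicate spots.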

Chain of RUNX1 (Q01196 whole entry): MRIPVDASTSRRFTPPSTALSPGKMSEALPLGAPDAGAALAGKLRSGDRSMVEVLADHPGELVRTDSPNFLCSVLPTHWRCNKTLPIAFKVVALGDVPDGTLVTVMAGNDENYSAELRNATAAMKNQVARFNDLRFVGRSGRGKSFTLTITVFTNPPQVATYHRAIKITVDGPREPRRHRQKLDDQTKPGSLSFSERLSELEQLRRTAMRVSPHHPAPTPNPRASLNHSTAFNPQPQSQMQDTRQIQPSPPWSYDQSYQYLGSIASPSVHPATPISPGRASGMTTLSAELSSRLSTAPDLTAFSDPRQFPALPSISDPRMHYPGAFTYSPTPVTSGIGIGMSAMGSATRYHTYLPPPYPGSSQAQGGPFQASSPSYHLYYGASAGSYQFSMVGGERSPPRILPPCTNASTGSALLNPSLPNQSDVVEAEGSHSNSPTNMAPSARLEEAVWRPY

Which RUNX1 binding intensity does the source give for GAGACACTCTGCTTCCTGCGGTGGAAGATTCAGTAT here?
Its RUNX1 binding intensity is 1080.

Which RUNX1 binding intensity does the source give for CAGTTTGCCCCGGATGTTGACCGCCTTGAAGTCGTA here?
The RUNX1 binding intensity was 1380.

Which RUNX1 binding intensity does the source give for CCCACCCGGAAATGAGCCAACAGTGGTTTCGCCCCG here?
Its RUNX1 binding intensity is 1380.

Which RUNX1 binding intensity does the source give for GTGCCGGCGGCCGGATGTGGGCGGGGCCACGGGGAG here?
The RUNX1 binding intensity was 4170.

GAGTACAGGAAATGCAAAGTAAAACCACAGTGAGAT was tested. Which RUNX1 binding intensity did it give?
The RUNX1 binding intensity was 1850.

How did the RUNX1 binding intensity turn out when CCGGGAAGGCGGAAGCAGCAGAGACGCCGCAAGGCC was run?
Its RUNX1 binding intensity is 980.

With TGACATTTCCGGCCCCACCTCGGCCCGCAGCGCCGC as the sequence, how does the RUNX1 binding intensity read?
Its RUNX1 binding intensity is 2320.

For TTTACAGGAAATTACAGGGGTTAAACCAAACCACAA, which RUNX1 binding intensity is on record?
The RUNX1 binding intensity was 1820.

Which RUNX1 binding intensity does the source give for GCCTGTCGCAGGAACGGAAGTGGTTACGGCCCTAGT here?
Its RUNX1 binding intensity is 3500.

TGCCTCACCTCACATCCGTTTGTGGCTGCCGAGTGC was tested. Which RUNX1 binding intensity did it give?
Its RUNX1 binding intensity is 1880.

For GCGCCCGGAAGGAAGGCTGGGGTAGGTTGTGGTTTC, which RUNX1 binding intensity is on record?
Its RUNX1 binding intensity is 1140.

For TTTAGACACCGCTTCCTGCCACAAGCCCAAGACTTA, which RUNX1 binding intensity is on record?
The RUNX1 binding intensity was 3470.

How did the RUNX1 binding intensity turn out when CCTTTACGTTTTCCTGTTGCGGGTTCTATCGCTCTG was run?
Its RUNX1 binding intensity is 3260.

For ATGTCTTCCTGTACAGGAACTGGGTCCCAGCCGCAG, which RUNX1 binding intensity is on record?
Its RUNX1 binding intensity is 1510.

CAAGGTTCCTCCGCTTCCTGCCCGCAGGCCGAACCT was tested. Which RUNX1 binding intensity did it give?
Its RUNX1 binding intensity is 1830.

AGCGCCGGAAGTGTGTCTGCGTAAAACTGCGGCTCG was tested. Which RUNX1 binding intensity did it give?
Its RUNX1 binding intensity is 1520.

GAGCCTGTTGCTTCCGGTTCAGAGCCCACATGCTGG was tested. Which RUNX1 binding intensity did it give?
Its RUNX1 binding intensity is 1940.

With AGTACGATGGGAGGAAGTGGTTTGTAAGAGGAGGAC as the sequence, how does the RUNX1 binding intensity read?
The RUNX1 binding intensity was 1490.

CTGAGCAAAAGGAGGAAGCTGTGGTCTGTGTACCCA was tested. Which RUNX1 binding intensity did it give?
Its RUNX1 binding intensity is 945.

For CACTTCCTGCCCTCTTCCACTTTCAAAACCACATCA, which RUNX1 binding intensity is on record?
Its RUNX1 binding intensity is 9880.

How did the RUNX1 binding intensity turn out when CCTCTGAGGCAGGAAGCTGCGGTGAAGTCTGAAGTT was run?
Its RUNX1 binding intensity is 2070.

How did the RUNX1 binding intensity turn out when GCCCCTAAACCGGATGCGGCAGCCACCGCGGACCCC was run?
The RUNX1 binding intensity was 3550.

How did the RUNX1 binding intensity turn out when AGGGCTGAAACAGGATGTGGTGAGTGAGGTAGGGTG was run?
The RUNX1 binding intensity was 3160.

For CCAACACAGGAAATAATTTGAAACCACAATCAGAAA, which RUNX1 binding intensity is on record?
Its RUNX1 binding intensity is 3290.

How did the RUNX1 binding intensity turn out when GTAAAAGAGGAAGTAACACCTCCTTGCGGTTGAGAC was run?
Its RUNX1 binding intensity is 3280.

How did the RUNX1 binding intensity turn out when AGTCTAACCAACAAAGGATGTGGTAGGTAAAAGGTT was run?
Its RUNX1 binding intensity is 959.

With CCTCAATTTCCTGGCCAGAGAAACCACTGCCTCTCA as the sequence, how does the RUNX1 binding intensity read?
Its RUNX1 binding intensity is 1810.

Which RUNX1 binding intensity does the source give for GGGTGCAGACGGGAAGTTGCGGCTGCCAGCGAAGCT here?
The RUNX1 binding intensity was 1270.

With AAGTTTTGGGTTTTCCGCCCACAGCCGCCGAAAGTG as the sequence, how does the RUNX1 binding intensity read?
The RUNX1 binding intensity was 1090.

GAGGGCTGCTTCCTGCTCTGTGGAGGCCGCAGCGGG was tested. Which RUNX1 binding intensity did it give?
The RUNX1 binding intensity was 1270.

CAGGCTGCTTCCGGCGCGCGGCAGAGCGGTCAGAGC was tested. Which RUNX1 binding intensity did it give?
The RUNX1 binding intensity was 1700.

Which RUNX1 binding intensity does the source give for GAGAAACAAACAGGATGTGGTCTCTGCCCTGGAGGA here?
The RUNX1 binding intensity was 2420.

Which RUNX1 binding intensity does the source give for GGGAGGTGTCCAGGAAGTGGTTGGAGAGTCTGGTCT here?
The RUNX1 binding intensity was 1020.

With TCTGTCGCACATCCGGTGTGAGCTGCGGGGCGGTGG as the sequence, how does the RUNX1 binding intensity read?
Its RUNX1 binding intensity is 1640.

TGACGGCAGGCAGGATGTGGTGAGACAAATCCACTC was tested. Which RUNX1 binding intensity did it give?
Its RUNX1 binding intensity is 2660.

Which RUNX1 binding intensity does the source give for AGCGCCCCATCCCGCGGATGTGGTAAAGCTTCGCGC here?
Its RUNX1 binding intensity is 1570.

With TGCAAGAGGAAGCTGGGGTTTGTGGTTCATGTTTTG as the sequence, how does the RUNX1 binding intensity read?
Its RUNX1 binding intensity is 1390.

Which RUNX1 binding intensity does the source give for TATGGCGGGCAGGAAGTGCGGGTGCGCGCCTGCGCA here?
Its RUNX1 binding intensity is 1360.

How did the RUNX1 binding intensity turn out when AGCAGGAAGTATGTTGAAAGTCATAACCACAGCAAA was run?
Its RUNX1 binding intensity is 1020.

For CCGATGGCGGCGGAACTGTGGTCAGGGCTGCCCTGA, which RUNX1 binding intensity is on record?
Its RUNX1 binding intensity is 921.
